FAS TE block – FAS thioesterase (human) inhibition. P49327. recombinant FAS-TE, OMFH fluorogenic substrate, fluorescence endpoint. inhibition, % at 15 µM. hit rate 0.67% among 360,000. AID 602261;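 active = compounds whose normalised, plate-corrected inhibition of enzyme fluorescence in the single-dose primary screen is 50% or more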
Target sequence (P49327 whole entry, looked up): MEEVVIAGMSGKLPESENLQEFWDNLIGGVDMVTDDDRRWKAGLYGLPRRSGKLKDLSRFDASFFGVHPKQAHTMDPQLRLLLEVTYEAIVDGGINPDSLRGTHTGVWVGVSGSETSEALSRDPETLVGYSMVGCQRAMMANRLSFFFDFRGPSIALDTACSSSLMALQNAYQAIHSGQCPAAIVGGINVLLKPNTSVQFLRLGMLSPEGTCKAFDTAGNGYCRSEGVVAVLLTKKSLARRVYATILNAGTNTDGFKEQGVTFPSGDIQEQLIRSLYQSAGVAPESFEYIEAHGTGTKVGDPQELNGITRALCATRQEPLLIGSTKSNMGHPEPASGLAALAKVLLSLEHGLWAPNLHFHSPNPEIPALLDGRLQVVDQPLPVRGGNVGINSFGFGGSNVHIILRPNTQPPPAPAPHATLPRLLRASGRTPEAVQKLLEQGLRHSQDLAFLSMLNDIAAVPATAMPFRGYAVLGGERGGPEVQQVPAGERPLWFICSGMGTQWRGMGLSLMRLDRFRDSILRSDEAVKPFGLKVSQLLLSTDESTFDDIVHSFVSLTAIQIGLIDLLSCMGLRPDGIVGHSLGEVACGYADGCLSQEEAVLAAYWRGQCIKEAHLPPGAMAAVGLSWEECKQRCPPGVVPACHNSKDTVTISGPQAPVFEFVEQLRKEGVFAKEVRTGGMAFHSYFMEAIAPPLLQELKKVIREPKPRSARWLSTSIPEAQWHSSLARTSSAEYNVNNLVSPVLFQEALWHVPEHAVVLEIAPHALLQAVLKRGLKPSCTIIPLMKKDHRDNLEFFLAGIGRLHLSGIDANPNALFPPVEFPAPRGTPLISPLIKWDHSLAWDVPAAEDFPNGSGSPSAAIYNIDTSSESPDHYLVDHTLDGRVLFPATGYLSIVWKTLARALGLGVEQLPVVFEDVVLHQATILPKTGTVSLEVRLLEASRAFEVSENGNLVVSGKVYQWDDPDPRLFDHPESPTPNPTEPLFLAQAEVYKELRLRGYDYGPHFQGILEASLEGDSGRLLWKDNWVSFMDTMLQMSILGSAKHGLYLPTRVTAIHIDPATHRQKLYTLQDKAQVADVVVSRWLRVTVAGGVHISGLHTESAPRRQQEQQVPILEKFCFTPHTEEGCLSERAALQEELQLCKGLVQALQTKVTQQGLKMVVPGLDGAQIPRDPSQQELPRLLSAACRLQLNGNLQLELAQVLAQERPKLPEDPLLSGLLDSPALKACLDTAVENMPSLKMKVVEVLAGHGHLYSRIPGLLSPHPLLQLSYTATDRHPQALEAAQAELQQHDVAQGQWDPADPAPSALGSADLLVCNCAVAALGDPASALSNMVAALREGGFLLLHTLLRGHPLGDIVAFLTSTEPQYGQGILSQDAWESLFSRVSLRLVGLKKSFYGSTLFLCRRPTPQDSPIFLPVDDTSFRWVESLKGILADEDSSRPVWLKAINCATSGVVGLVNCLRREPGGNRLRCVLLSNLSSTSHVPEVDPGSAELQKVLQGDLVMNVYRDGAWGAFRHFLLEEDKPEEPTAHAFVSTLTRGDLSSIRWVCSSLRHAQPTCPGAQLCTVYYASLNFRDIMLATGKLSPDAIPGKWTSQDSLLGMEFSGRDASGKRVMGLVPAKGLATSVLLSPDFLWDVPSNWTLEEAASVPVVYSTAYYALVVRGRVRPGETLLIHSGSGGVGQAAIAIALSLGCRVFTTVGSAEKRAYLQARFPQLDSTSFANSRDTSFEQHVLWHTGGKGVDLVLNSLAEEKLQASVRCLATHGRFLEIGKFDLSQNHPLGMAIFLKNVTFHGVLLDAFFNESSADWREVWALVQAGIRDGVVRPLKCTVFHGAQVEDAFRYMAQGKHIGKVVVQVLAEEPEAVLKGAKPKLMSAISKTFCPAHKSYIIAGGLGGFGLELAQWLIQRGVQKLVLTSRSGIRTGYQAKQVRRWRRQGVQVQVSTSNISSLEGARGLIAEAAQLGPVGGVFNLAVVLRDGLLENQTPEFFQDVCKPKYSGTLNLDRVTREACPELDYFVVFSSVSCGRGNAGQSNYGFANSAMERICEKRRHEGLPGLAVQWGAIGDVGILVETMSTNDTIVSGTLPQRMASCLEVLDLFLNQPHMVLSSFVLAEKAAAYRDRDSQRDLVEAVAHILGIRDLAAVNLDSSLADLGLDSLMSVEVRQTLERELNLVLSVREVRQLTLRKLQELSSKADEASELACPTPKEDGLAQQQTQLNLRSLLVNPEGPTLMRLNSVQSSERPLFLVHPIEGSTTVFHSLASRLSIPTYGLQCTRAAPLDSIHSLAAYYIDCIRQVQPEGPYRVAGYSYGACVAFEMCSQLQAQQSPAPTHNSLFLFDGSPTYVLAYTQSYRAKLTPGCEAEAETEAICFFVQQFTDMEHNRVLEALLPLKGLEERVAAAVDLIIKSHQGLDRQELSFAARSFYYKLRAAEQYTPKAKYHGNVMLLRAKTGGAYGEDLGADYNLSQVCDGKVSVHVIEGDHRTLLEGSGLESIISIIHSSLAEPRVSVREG
Myeloid diff MLP – myeloid differentiation induction. ER-HoxA9 myeloid progenitors, lysozyme-GFP differentiation, flow cytometry. calls only at 10 µM. hit rate 1% among 360,000;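 active = normalized GFP-positive differentiation at or above the plate's own cutoff, the solvent-only control mean plus 3 SD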;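 also: cells exposed to compound for four days before flow analysis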
NR3A LBD binder – modulators (binders) of human NR3A ligand-binding domain. NR3A LBD differential scanning fluorimetry, Tm shift; 0% = protein alone, 100% = glycine-bound protein. Tm shift relative to glycine control, % at 25 µM. hit rate 2.5% among 340,000. AID 1259313;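 active = melting temperature shift of at least 10% of the positive control shift, at one fixed dose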
MPTP inh – blocks calcium-induced mitochondrial swelling; inhibition, % at 10 µM; AID 602449; isolated mouse mitochondria, Ca2+ swelling absorbance, 30 min; hit rate 1.4% among 360,000;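 active = inhibition of 50% or more, scaled per plate between neutral and stimulator controls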
rCAG RNA binder – r(CAG) repeat RNA binding. TO-PRO-1 dye displacement fluorescence. inhibition, % at 3 µM. hit rate 1.3% among 370,000;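 active = inhibition above the plate cutoff, the mean of all test compounds on that plate plus 3 SD, cut at about 35% in these data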;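 also: higher means more dye released from RNA so lower well fluorescence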
Myeloid diff – myeloid differentiation induction; shares compounds with Myeloid diff MLP; ER-HoxA9 myeloid progenitors, GFP/Mac1 double-positive flow; calls only; hit rate 2% among 2,300; AID 651706;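 active = share of green or green-and-red cells above 9 and 9% in run 1 or 4 and 3% in run 2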
GFP autofluor – counter-screen for myeloid differentiation promoters: compound fluorescence; shares compounds with Myeloid diff MLP; ER-HoxA9 myeloid progenitors, no estrogen, GFP autofluorescence flow cytometry; vehicle wells 0%, positive control 100%; fluorescence response, % (test concentration not listed); hit rate 7.4% among 2,300;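 active = over 5% cells positive for green fluorescent reporter, or over 2% positive for both it and APC stain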
Of the large screens only hits and unclear results are named; the others gave an inactive call (follow-up assays come after a bar, where shown). Only some compounds are listed: those with a hit (about 5.7% of all), similar ones and a draw of the others.

CC(C)(C)NC(=S)NC1CC1	none
CCN(CC)CCNC(=O)c1ccc(NC(=O)Cc2ccccc2F)cc1	none
Cc1ccc(NC(=O)c2ccccc2)cc1	none
C[C@@H]1CN(c2ccc(N3CCNC[C@@H]3C)cc2C#N)CCN1Cc1ccccc1	none (no result: FAS TE block, Myeloid diff MLP, NR3A LBD binder, MPTP inh)
CN(C)c1ccc(/C=C2\Oc3ccc(C#Cc4cccc(N)c4)cc3C2=O)cc1	none (no result: rCAG RNA binder) | Myeloid diff inactive | GFP autofluor 98
Cc1ccc(-n2ncc3c(=O)[nH]c(SCC(=O)N4CCOCC4)nc32)cc1	none
CC(C)(C)OC(=O)Nc1ccccc1-n1nnnc1C(C(=O)c1ccc(F)cc1)N1CCN(c2ccccn2)CC1 (centres undefined)	none (no result: FAS TE block, NR3A LBD binder)
Cc1ccccc1C(=O)N[C@@H](CC(C)C)C(=O)N1CCC[C@H]1C(=O)NCc1ccccc1	none (no result: FAS TE block, Myeloid diff MLP, NR3A LBD binder, MPTP inh)
O=C(CN1CCCCC1)Nc1nnc(-c2ccc([N+](=O)[O-])cc2)s1	none | Myeloid diff inactive | GFP autofluor inactive
CCOC(=O)c1ccc(CSc2ncn[nH]2)o1	none | Myeloid diff inactive | GFP autofluor inactive
CCCC(=O)Nc1cc(C)cn(Cc2c(F)cccc2Cl)c1=O	none
COc1ccc(-c2nc(NC(=O)C3CC(=O)N(Cc4ccco4)C3)sc2C)cc1 (centres undefined)	none | Myeloid diff inactive | GFP autofluor inactive
Clc1cccc(CNc2ccn3nc(-c4ccc(OCc5ccccc5)cc4)cc3n2)c1	Myeloid diff MLP active (no result: NR3A LBD binder) | Myeloid diff inactive | GFP autofluor inactive
COc1ccc(-c2c(C(=O)c3ccccc3)[nH]c(N)c2C(N)=O)cc1OC	none (no result: NR3A LBD binder)
Cc1cccc(N2CCN(C(=O)COc3noc4nc(C)cc(C)c34)CC2C)c1 (centres undefined)	none (no result: NR3A LBD binder)
O=C(Nc1ccc2c(c1)OCCO2)C(c1ccc(C(F)(F)F)cc1)n1c(=O)c(-c2cc3ccccc3[nH]2)nc2ccccc21 (centres undefined)	none (no result: FAS TE block, NR3A LBD binder)
Cc1nc(NCCO)c(C#N)c2c1COC(C)(C)C2	Myeloid diff MLP active | Myeloid diff inactive | GFP autofluor inactive
CCOc1ccc(/C(O)=C2/C(=O)C(=O)N(c3nc(C)c(C)s3)C2c2ccco2)cc1 (centres undefined)	none | Myeloid diff inactive | GFP autofluor 9.0
COc1ccc(CN2C(=O)C(C)=C(C)C2OC)cc1 (centres undefined)	none
COC(=O)[C@@]12CCCCC3=C1N(CCC3)C(=O)[C@H]2CC(=O)NCc1ccc(OC)c(OC)c1	none (no result: FAS TE block, Myeloid diff MLP, NR3A LBD binder, MPTP inh)
Nc1ccn([C@@H]2O[C@H](C(=O)N3CCN(CCO)CC3)[C@@H](O)[C@H]2O)c(=O)n1	none (no result: FAS TE block, Myeloid diff MLP, NR3A LBD binder, MPTP inh)
C[C@H]1CN([C@@H](C)CO)C(=O)c2cc(NC(=O)CCN3CCOCC3)ccc2O[C@H]1CN(C)C(=O)Nc1ccc(F)cc1	none
COc1ccc(C(=O)NCCCc2nc3ccccc3n2Cc2ccccc2C)cc1OC	Myeloid diff MLP active | Myeloid diff inactive | GFP autofluor inactive
COc1ccccc1C1(CCNS(=O)(=O)c2ccc(C)cc2)CCOC(C(C)C)C1 (centres undefined)	Myeloid diff MLP active | Myeloid diff inactive | GFP autofluor inactive
CC1=C(C(=O)OCc2ccc3c(c2)OCO3)C(c2ccc(F)cc2)NC(=O)N1 (centres undefined)	Myeloid diff MLP active | Myeloid diff inactive | GFP autofluor inactive
Cn1ncc2c(Nc3ccc(O)cc3)nc(Cl)nc21	none (no result: NR3A LBD binder)
NC(=O)CSc1nnc(COc2ccc3ccccc3c2)o1	none
NC(=O)NNC1=Nc2cccc3cccc1c23	none | Myeloid diff inactive | GFP autofluor inactive
O=C(OCc1ccccc1)N1CCOCCOCCN(C(=O)OCc2ccccc2)CCOCCOCC1	Myeloid diff MLP active | Myeloid diff inactive | GFP autofluor inactive
Clc1ccc2nc(-c3ccc4c(c3)OCO4)cn2c1	none | Myeloid diff inactive | GFP autofluor inactive
O=C(NCC(=O)N1CC=C(c2ccccc2)CC1)c1ccc(OC(F)F)cc1	none | Myeloid diff inactive | GFP autofluor inactive
N#CC1=C(N)Oc2n[nH]c(-c3ccccn3)c2C1c1c(F)cccc1Cl (centres undefined)	none | Myeloid diff inactive | GFP autofluor inactive
Cc1ccnc(S(=O)(=O)Cc2ccc([N+](=O)[O-])cc2)n1	none | Myeloid diff inactive | GFP autofluor inactive

Compound activity from PubChem BioAssay.
